# Results taken from PubChem BioAssay (EPA / NIEHS).
# Calls of active or inactive are those of the source. Rule for the calls: active = hit-call score of the fitted dose curve at least 0.9, where 1 is the maximum; inactive = score below 0.9.
# Columns and labels:
# Settings in all cases: mRNA level, 48 h; actives raise or lower the signal
# [1] = read-out: ABC Transporter (ABCB1), ABCB1 (gene 5243); assay: LTEA_HepaRG_ABCB1: Life Technologies and Expression Analysis (LTEA) Assay for ABC Transporter (ABCB1) using HepaRG (AID 2283460)
# In short: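 ABCB1 transcript level measured by TaqMan qRT-PCR against three housekeeping genes after 48 h chemical exposure of differentiated HepaRG cells. Top concentration 100 uM, half-log steps, eight points, 0.5% DMSO vehicle; bidirectional fit relative to DMSO.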
# [2] = read-out: growth arrest and DNA damage 45 (GADD45B), GADD45B (gene 4616); assay: LTEA_HepaRG_GADD45B: Life Technologies and Expression Analysis (LTEA) Assay for growth arrest and DNA damage 45 (GADD45B) using HepaRG (AID 2283461)
# In short: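 Differentiated HepaRG cells, plated 48 h then switched to serum-free induction medium, were exposed 48 h in duplicate to eight half-log concentrations from 100 uM in 0.5% DMSO; mRNA quantified by qRT-PCR, normalized to ACTB/GAPDH/POLR2A, bidirectional fit versus DMSO.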
# [3] = read-out: ABC Transporter (ABCC3), ABCC3 (gene 8714); assay: LTEA_HepaRG_ABCC3: Life Technologies and Expression Analysis (LTEA) Assay for ABC Transporter (ABCC3) using HepaRG (AID 2283462)
# In short: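 HepaRG cells in serum-free induction medium were exposed for 48 h in duplicate to 8-point half-log concentrations topping at 100 uM in 0.5% DMSO. ABCC3 mRNA was measured by qRT-PCR normalized to ACTB, GAPDH and POLR2A, with bidirectional fitting versus DMSO.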
# [4] = read-out: ABC Transporter (ABCC2), ABCC2 (gene 1244); assay: LTEA_HepaRG_ABCC2: Life Technologies and Expression Analysis (LTEA) Assay for ABC Transporter (ABCC2) using HepaRG (AID 2283464)
# In short: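 HepaRG cells were plated 48 h, switched to serum-free induction medium, then exposed in duplicate for 48 h to 8 concentrations (top 100 uM, half-log steps, 0.5% DMSO). ABCC2 mRNA was measured by qRT-PCR normalized to ACTB/GAPDH/POLR2A; bidirectional fitting versus DMSO.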
# [5] = read-out: Broad substrate specificity ATP-binding cassette transporter ABCG2 (Homo sapiens) (UniProt Q9UNQ0); assay: LTEA_HepaRG_ABCG2: Life Technologies and Expression Analysis (LTEA) Assay for ABC Transporter (ABCG2) using HepaRG (AID 2283465)
# In short: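 ABCG2 transcript was quantified by TaqMan qRT-PCR against three housekeeping genes in HepaRG cells. Cells were treated in duplicate for 48 h across an 8-point half-log series up to 100 uM, with 0.5% DMSO vehicle. Gain or loss versus DMSO was fit.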
# [6] = read-out: ATP-citrate lyase (ACLY), ACLY (gene 47); assay: LTEA_HepaRG_ACLY: Life Technologies and Expression Analysis (LTEA) Assay for ATP-citrate lyase (ACLY) using HepaRG (AID 2283466)
# In short: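 ACLY mRNA quantified by qRT-PCR on Fluidigm arrays against three housekeeping genes, after 48 h chemical treatment of HepaRG cells (top concentration 100 uM, half-log steps, 0.5% DMSO vehicle). Up- or down-regulation fitted relative to DMSO.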
# [7] = read-out: Peroxisomal acyl-coenzyme A oxidase 1 (ACOX1) gene, ACOX1 (gene 51); assay: LTEA_HepaRG_ACOX1: Life Technologies and Expression Analysis (LTEA) Assay for Peroxisomal acyl-coenzyme A oxidase 1 (ACOX1) gene using HepaRG (AID 2283467)
# In short: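 ACOX1 transcript levels were quantified by TaqMan qRT-PCR against three housekeeping genes after 48 h chemical exposure of differentiated human HepaRG cells. Exposure used eight half-log steps topping at 100 uM, 0.5% DMSO vehicle, in duplicate. Bidirectional curve fits were made relative to DMSO.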
# [8] = read-out: Alkaline Phosphatase, Placental (ALPP) gene, ALPP (gene 250); assay: LTEA_HepaRG_ALPP: Life Technologies and Expression Analysis (LTEA) Assay for Alkaline Phosphatase, Placental (ALPP) gene using HepaRG (AID 2283468)
# In short: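 Differentiated human HepaRG cells were plated and cultured 48 h, then exposed in duplicate for 48 h in serum-free induction medium to eight half-log concentrations from 100 uM in 0.5% DMSO. ALPP mRNA was measured by TaqMan qRT-PCR, normalized to ACTB, GAPDH, POLR2A.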
# [9] = read-out: Bcl-2 (BAD) gene, BAD (gene 572); assay: LTEA_HepaRG_BAD: Life Technologies and Expression Analysis (LTEA) Assay for Bcl-2 (BAD) gene using HepaRG (AID 2283469)
# In short: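 Read-out: qRT-PCR of BAD mRNA, normalized to three housekeeping genes. Human HepaRG cultures got 48 h chemical exposure in 0.5% DMSO, duplicate eight-point half-log series topping at 100 uM. Gain or loss of signal fitted versus DMSO vehicle.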
# [10] = read-out: Bcl-2 (BAX) gene, BAX (gene 581); assay: LTEA_HepaRG_BAX: Life Technologies and Expression Analysis (LTEA) Assay for Bcl-2 (BAX) gene using HepaRG (AID 2283470)
# In short: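 Human HepaRG cells treated in duplicate for 48 h across eight concentrations (max 100 uM, 0.5% DMSO); BAX expression measured by qRT-PCR.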
# [11] = read-out: adenosine kinase (ADK) gene, ADK (gene 132); assay: LTEA_HepaRG_ADK: Life Technologies and Expression Analysis (LTEA) Assay for adenosine kinase (ADK) gene using HepaRG (AID 2283471)
# In short: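 Following 48 h exposure of HepaRG cells in 0.5% DMSO (top concentration 100 uM, duplicate wells), ADK mRNA induction or suppression was measured by qRT-PCR, normalised to ACTB/GAPDH/POLR2A, and fitted bidirectionally relative to vehicle.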
# [12] = read-out: Alpha-fetoprotein (AFP) gene, AFP (gene 174); assay: LTEA_HepaRG_AFP: Life Technologies and Expression Analysis (LTEA) Assay for Alpha-fetoprotein (AFP) gene using HepaRG (AID 2283472)
# In short: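 Measures AFP mRNA change in HepaRG after 48 h chemical exposure (8 half-log concentrations, highest 100 uM, 0.5% DMSO). Fold change relative to DMSO, fitted in both directions.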
# [13] = read-out: Apoptosis regulator Bcl-2 (Homo sapiens) (UniProt P10415); assay: LTEA_HepaRG_BCL2: Life Technologies and Expression Analysis (LTEA) Assay for Bcl-2 gene using HepaRG (AID 2283475);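 note: BCL2 transcript by TaqMan qRT-PCR normalised to ACTB GAPDH and POLR2A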
# In short: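 Each chemical was tested in duplicate on HepaRG cultures held in serum-free induction medium for 48 h, highest concentration 100 uM with half-log dilutions. Transcript levels came from multiplexed qRT-PCR, normalised to housekeeping genes; activity was scored in either direction relative to DMSO.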
# [14] = read-out: Bcl-2 (BID) gene, BID (gene 637); assay: LTEA_HepaRG_BID: Life Technologies and Expression Analysis (LTEA) Assay for Bcl-2 (BID) gene using HepaRG (AID 2283476)
# In short: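 Assay used HepaRG hepatic cells treated 48 h in serum-free medium with half-log dilutions from 100 uM. Endpoint: BID mRNA, qRT-PCR, normalized to ACTB/GAPDH/POLR2A.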
# [15] = read-out: Caspase-3 (Homo sapiens) (UniProt P42574); assay: LTEA_HepaRG_CASP3: Life Technologies and Expression Analysis (LTEA) Assay for cysteine-aspartic acid protease (CASP3) using HepaRG (AID 2283477)
# In short: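 Differentiated human HepaRG cells in serum-free induction medium were exposed 48 h to 8-point half-log concentrations from 100 uM (0.5% DMSO vehicle). CASP3 mRNA was measured by qRT-PCR, normalised to ACTB, GAPDH and POLR2A, with bidirectional fitting against DMSO.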
# [16] = read-out: Cytochrome P450 (CYP24A1), CYP24A1 (gene 1591); assay: LTEA_HepaRG_CYP24A1: Life Technologies and Expression Analysis (LTEA) Assay for Cytochrome P450 (CYP24A1) using HepaRG (AID 2283478)
# In short: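 Differentiated HepaRG cells, pre-cultured 48 h, were exposed in duplicate for 48 h in serum-free induction medium to 8 half-log concentrations (top 100 uM, 0.5% DMSO). CYP24A1 mRNA was quantified by TaqMan qRT-PCR, normalized to ACTB/GAPDH/POLR2A, fitted bidirectionally versus DMSO.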
# [17] = read-out: Cytochrome P450 (CYP1A2), CYP1A2 (gene 1544); assay: LTEA_HepaRG_CYP1A2: Life Technologies and Expression Analysis (LTEA) Assay for Cytochrome P450 (CYP1A2) using HepaRG (AID 2283479)
# In short: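 Differentiated human HepaRG cells in serum-free induction medium were exposed in duplicate for 48 h to 8-point half-log concentrations up to 100 uM in 0.5% DMSO. CYP1A2 mRNA measured by qRT-PCR, normalized to ACTB, GAPDH, POLR2A; bidirectional fit vs DMSO.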
# Sequence of Broad substrate specificity ATP-binding cassette transporter ABCG2 (Homo sapiens) (Q9UNQ0 whole entry, looked up): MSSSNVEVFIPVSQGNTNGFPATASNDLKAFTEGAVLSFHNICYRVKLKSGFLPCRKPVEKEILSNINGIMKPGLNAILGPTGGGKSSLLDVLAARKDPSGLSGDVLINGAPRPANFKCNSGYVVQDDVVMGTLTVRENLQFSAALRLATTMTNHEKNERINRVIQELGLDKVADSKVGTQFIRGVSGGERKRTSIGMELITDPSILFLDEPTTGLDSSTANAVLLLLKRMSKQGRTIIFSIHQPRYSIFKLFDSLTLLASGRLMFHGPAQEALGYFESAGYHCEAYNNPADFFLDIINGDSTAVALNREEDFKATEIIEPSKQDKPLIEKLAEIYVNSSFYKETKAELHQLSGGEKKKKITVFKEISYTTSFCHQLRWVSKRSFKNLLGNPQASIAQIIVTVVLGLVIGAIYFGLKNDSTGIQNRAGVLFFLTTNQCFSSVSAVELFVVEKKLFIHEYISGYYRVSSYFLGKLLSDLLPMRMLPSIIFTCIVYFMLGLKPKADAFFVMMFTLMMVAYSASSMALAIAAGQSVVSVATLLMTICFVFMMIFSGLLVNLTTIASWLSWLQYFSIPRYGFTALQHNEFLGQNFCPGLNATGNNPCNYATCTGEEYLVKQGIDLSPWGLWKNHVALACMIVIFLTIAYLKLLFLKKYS
# Sequence of Caspase-3 (Homo sapiens) (P42574 whole entry, looked up): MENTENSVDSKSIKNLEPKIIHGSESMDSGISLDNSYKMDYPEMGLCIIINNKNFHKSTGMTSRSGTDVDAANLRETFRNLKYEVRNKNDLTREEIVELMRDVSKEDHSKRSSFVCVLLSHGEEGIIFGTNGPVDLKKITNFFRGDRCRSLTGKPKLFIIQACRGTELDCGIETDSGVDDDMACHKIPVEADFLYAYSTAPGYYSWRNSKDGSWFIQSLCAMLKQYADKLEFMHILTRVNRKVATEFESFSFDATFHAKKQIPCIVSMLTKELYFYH
# Sequence of Apoptosis regulator Bcl-2 (Homo sapiens) (P10415 whole entry, looked up): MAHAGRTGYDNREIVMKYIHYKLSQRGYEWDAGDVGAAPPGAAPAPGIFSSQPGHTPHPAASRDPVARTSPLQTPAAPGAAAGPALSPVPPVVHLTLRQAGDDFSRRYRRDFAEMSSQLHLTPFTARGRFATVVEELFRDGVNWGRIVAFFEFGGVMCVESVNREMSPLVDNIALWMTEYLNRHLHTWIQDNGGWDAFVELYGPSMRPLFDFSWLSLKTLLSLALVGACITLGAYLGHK
compound,measurement,setting,value
O=C(O)COc1ccc(Cl)cc1Cl,outcome,[1],inactive
same,outcome,[2],inactive
same,outcome,[3],inactive
same,outcome,[4],inactive
same,outcome,[5],inactive
same,outcome,[6],inactive
same,outcome,[7],inactive
same,outcome,[8],inactive
same,outcome,[9],inactive
same,outcome,[10],inactive
same,outcome,[11],inactive
same,outcome,[12],inactive
same,outcome,[13],inactive
same,outcome,[14],inactive
same,outcome,[15],inactive
same,outcome,[16],inactive
same,AC50,[17],50 µM (active)
COc1nn(CSP(=S)(OC)OC)c(=O)s1,outcome,[1],inactive
same,outcome,[2],inactive
same,outcome,[3],inactive
same,outcome,[4],inactive
same,outcome,[5],inactive
same,outcome,[6],inactive
same,outcome,[7],inactive
same,outcome,[8],inactive
same,outcome,[9],inactive
same,outcome,[10],inactive
same,outcome,[11],inactive
same,outcome,[12],inactive
same,outcome,[13],inactive
same,outcome,[14],inactive
same,outcome,[15],inactive
same,outcome,[16],inactive
same,AC50,[17],12.1 µM (active)
O=C(NC(=O)c1c(F)cccc1F)Nc1ccc(OC(F)(F)C(F)OC(F)(F)F)c(Cl)c1 (stereo unspecified),outcome,[1],inactive
same,outcome,[2],inactive
same,outcome,[3],inactive
same,outcome,[4],inactive
same,outcome,[5],inactive
same,AC50,[6],25 µM (active)
same,outcome,[7],inactive
same,outcome,[8],inactive
same,outcome,[9],inactive
same,outcome,[10],inactive
same,outcome,[11],inactive
same,outcome,[12],inactive
same,outcome,[13],inactive
same,outcome,[14],inactive
same,outcome,[15],inactive
same,outcome,[16],inactive
same,AC50,[17],12.3 µM (active)
CCC(C)(NC(=O)c1cc(Cl)c(C)c(Cl)c1)C(=O)CCl (stereo unspecified),AC50,[1],89.8 µM (active)
same,outcome,[2],inactive
same,AC50,[3],65.3 µM (active)
same,AC50,[4],89 µM (active)
same,AC50,[5],12.2 µM (active)
same,outcome,[6],inactive
same,AC50,[7],85.1 µM (active)
same,outcome,[8],inactive
same,outcome,[9],inactive
same,outcome,[10],inactive
same,AC50,[11],92.1 µM (active)
same,AC50,[12],76 µM (active)
same,outcome,[13],inactive
same,AC50,[14],82.9 µM (active)
same,AC50,[15],92.4 µM (active)
same,outcome,[16],inactive
same,AC50,[17],74.1 µM (active)
O=C1c2ccccc2C(=O)N1SC(Cl)(Cl)Cl,outcome,[1],inactive
same,outcome,[2],inactive
same,outcome,[3],inactive
same,outcome,[4],inactive
same,outcome,[5],inactive
same,outcome,[6],inactive
same,outcome,[7],inactive
same,outcome,[8],inactive
same,outcome,[9],inactive
same,outcome,[10],inactive
same,outcome,[11],inactive
same,outcome,[12],inactive
same,outcome,[13],inactive
same,outcome,[14],inactive
same,outcome,[15],inactive
same,outcome,[16],inactive
same,outcome,[17],inactive
Clc1ccccc1-c1nnc(-c2ccccc2Cl)nn1,outcome,[1],inactive
same,outcome,[2],inactive
same,outcome,[3],inactive
same,AC50,[5],5.64 µM (active)
same,outcome,[6],inactive
same,outcome,[7],inactive
same,outcome,[8],inactive
same,outcome,[9],inactive
same,outcome,[10],inactive
same,outcome,[11],inactive
same,outcome,[12],inactive
same,outcome,[13],inactive
same,outcome,[14],inactive
same,outcome,[15],inactive
same,outcome,[16],inactive
same,AC50,[17],17.3 µM (active)
